From PubChem BioAssay (EPA / NIEHS)
Results filed as inconclusive are left out. Calls of active or inactive are those of the source. Rule for the calls, unless noted: active = hit-call score of the fitted dose curve at least 0.9, where 1 is the maximum; inconclusive = response in the unintended direction; inactive = score below 0.9.

What was measured:
[1] = ATG_TAL_CIS: Attagene CIS-FACTORIAL HepG2 Assay for human TAL Basal Promoter (AID 2282966; active = hit-call score of the fitted dose curve at least 0.9, where 1 is the maximum; inactive = score below 0.9;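 note: background control endpoint measuring basal TAL promoter reporter mRNA not a specific factor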); details: HepG2 Attagene cis-factorial TAL promoter reporter; actives raise or lower the signal
How it was run: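 Readout: reporter mRNA, fluorescence by CE. System: HepG2, transient multi-reporter transfection, endogenous TF activity. Exposure: 24 h. Analysis: bidirectional, DMSO-normalized; background control.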

[2] = ATG_TGFb_CIS: Attagene CIS-FACTORIAL HepG2 Assay for human Transforming Growth Factor (TGF) (AID 2282967; active = hit-call score of the fitted dose curve at least 0.9, where 1 is the maximum; inactive = score below 0.9); details: HepG2 Attagene CIS TGFb reporter, mRNA transcription; actives raise or lower the signal
How it was run: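 Multiplexed cis-reporter HepG2 system, 24 h treatment; mRNA induction read by fluorescence after RT-PCR and CE; DMSO negative control, bidirectional curve fitting.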

[3] = ATG_VDRE_CIS: Attagene CIS-FACTORIAL HepG2 Assay for human Vitamin D Receptor Element (VDRE) (AID 2282968; active = hit-call score of the fitted dose curve at least 0.9, where 1 is the maximum; inactive = score below 0.9); details: HepG2 VDRE cis-reporter transcription, actives raise or lower the signal
How it was run: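 Cell-based multiplexed reporter format in human liver HepG2 cells, 24 h post-dose. Fluorescence from capillary electrophoresis of reporter cDNA gives the signal, with DMSO as negative control and baseline.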

[4] = biological target: Nuclear receptor subfamily 1 group I member 3 (Homo sapiens) (UniProt Q14994); assay: ATG_CAR_TRANS: Attagene TRANS-FACTORIAL HepG2 Assay for human Constitutive Androstane Receptor (CAR) (AID 2282969); details: HepG2 Attagene TRANS-FACTORIAL CAR reporter;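 note: activators raise reporter mRNA above DMSO so AC50 marks induction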
How it was run: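 HepG2 cells transiently transfected with GAL4-UAS reporter units; TRANS format reads activity of exogenous chimeric NR-Gal4 protein. After 24 h dosing, reporter mRNA quantified by RT-PCR, 6-FAM labelling and capillary electrophoresis; gain of signal fitted against DMSO.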

[5] = biological target: Steroid hormone receptor ERR1 (Homo sapiens) (UniProt P11474); assay: ATG_ERRa_TRANS: Attagene TRANS-FACTORIAL HepG2 Assay for human Estrogen-Related Receptor alpha (ERRa) (AID 2282971); details: HepG2 Attagene TRANS reporter, ERRa transactivation
How it was run: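 HepG2 cells were transiently transfected with multiple GAL4-UAS reporter units, then dosed with compound for 24 h. Total RNA was reverse-transcribed, reporter cDNA PCR-amplified and fluorescently labelled, and fragments resolved by capillary electrophoresis; induction was compared with DMSO.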

[6] = biological target: X-box-binding protein 1 (Homo sapiens) (UniProt P17861); assay: ATG_Xbp1_CIS: Attagene CIS-FACTORIAL HepG2 Assay for human X-box Binding Protein 1 (XBP1) (AID 2282972; active = hit-call score of the fitted dose curve at least 0.9, where 1 is the maximum; inactive = score below 0.9); details: HepG2 XBP1 cis-element reporter, Attagene multiplex; actives raise or lower the signal
How it was run: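 HepG2 cells transiently transfected with cis-regulated multiple reporter transcription units; endogenous transcription factor activity measured 24 hours after chemical dosing. Reporter mRNA quantified by RT-PCR, 6-FAM primer extension, HpaI digestion and capillary electrophoresis; bidirectional fitting versus DMSO.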

[7] = ATG_GAL4_TRANS: Attagene TRANS-FACTORIAL HepG2 Assay for GAL4 (Internal Marker) (AID 2282976); details: HepG2 Attagene TRANS GAL4 internal marker reporter
How it was run: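 Fluorescence from capillary electrophoresis of labelled RT-PCR products quantifies reporter mRNA induction after 24 h dosing of HepG2 cells carrying transfected GAL4-UAS reporter transcription units. Vehicle DMSO serves as baseline.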

[8] = biological target: Estrogen-related receptor gamma (Homo sapiens) (UniProt P62508); assay: ATG_ERRg_TRANS: Attagene TRANS-FACTORIAL HepG2 Assay for human Estrogen-Related Receptor gamma (ERRg) (AID 2282977); details: HepG2 Attagene TRANS reporter, ERRg transactivation;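 note: hits increase reporter signal over DMSO so potencies reflect activators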
How it was run: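 HepG2 cells transiently transfected with multiplexed GAL4-UAS reporter units and chimeric NR-Gal4 constructs were exposed to test chemicals for 24 h. Reporter mRNA was measured by RT-PCR, 6-FAM primer extension, HpaI digestion and capillary electrophoresis; gain-of-signal versus DMSO.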

[9] = biological target: Hepatocyte nuclear factor 4-alpha (Homo sapiens) (UniProt P41235); assay: ATG_HNF4a_TRANS: Attagene TRANS-FACTORIAL HepG2 Assay for human Hepatocyte Nuclear Factor 4 alpha (HNF4a) (AID 2282982); details: HepG2 HNF4a transactivation reporter, mRNA readout
How it was run: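 Gain-of-signal mRNA induction, relative to DMSO vehicle, was read after 24 h compound treatment of HepG2 cells bearing transfected GAL4-UAS reporters. Detection used RT-PCR, 6-FAM primer extension and capillary electrophoresis.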

[10] = ATG_M_06_TRANS: Attagene TRANS-FACTORIAL HepG2 Assay for M06 Transcription Factor (Internal Marker) (AID 2282983); details: HepG2 Attagene TRANS M06 internal marker reporter
How it was run: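 Measured by capillary electrophoresis of fluorescently labelled RT-PCR products, this endpoint reflects reporter mRNA in HepG2 cells harbouring exogenous NR-GAL4 reporter constructs after 24 h exposure, with DMSO as baseline.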

[11] = ATG_M_32_TRANS: Attagene TRANS-FACTORIAL HepG2 Assay for M32 Transcription Factor (Internal Marker) (AID 2282984); details: HepG2 Attagene TRANS M32 internal marker reporter;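 note: transcript level of a background control reporter unit measured by RT-PCR and capillary electrophoresis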
How it was run: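 Capillary electrophoresis of 6-FAM-labelled reporter fragments gives the signal; data fitted for gain over DMSO negative control. Source: HepG2 cells bearing transient multiple reporter transcription units, 24 h exposure.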

[12] = biological target: Transcriptional activator Myb (Homo sapiens) (UniProt P10242); assay: ATG_Myb_CIS: Attagene CIS-FACTORIAL HepG2 Assay for human Myeloblastosis (Myb) Proto-Oncogene Transcription Factor (AID 2282986; active = hit-call score of the fitted dose curve at least 0.9, where 1 is the maximum; inactive = score below 0.9); details: HepG2 Attagene CIS-FACTORIAL Myb reporter transcription; actives raise or lower the signal
How it was run: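 Transiently transfected HepG2 cells carrying a multiplexed cis-promoter reporter set report endogenous Myb activity after 24 h compound exposure. Reporter mRNA is read by RT-PCR with capillary electrophoresis of fluorescent products, fitted bidirectionally against DMSO.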

[13] = biological target: Nuclear respiratory factor 1 (Homo sapiens) (UniProt Q16656); assay: ATG_NRF1_CIS: Attagene CIS-FACTORIAL HepG2 Assay for human Nuclear Respiratory Factor 1 (NRF1) Orphan Gene (AID 2282987; active = hit-call score of the fitted dose curve at least 0.9, where 1 is the maximum; inactive = score below 0.9); details: HepG2 NRF1 cis-element reporter, Attagene multiplex; actives raise or lower the signal
How it was run: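 HepG2 cells transiently transfected with multiple cis-regulated reporter units, exposed 24 h. Reporter mRNAs measured by RT-PCR, fluorescent labelling, HpaI digestion and capillary electrophoresis; bidirectional fitting against DMSO.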

[14] = biological target: Estrogen receptor (Homo sapiens) (UniProt P03372); assay: ATG_ERa_TRANS: Attagene TRANS-FACTORIAL HepG2 Assay for human Estrogen Receptor alpha (ERa) (AID 2282970); details: HepG2 Attagene TRANS ERa GAL4 reporter, mRNA
How it was run: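 Transactivation via ERa-Gal4 chimera in HepG2; 24 hour incubation; reporter mRNA detected by fluorescence RT-PCR and capillary electrophoresis.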

[15] = biological target: Oxysterols receptor LXR-beta (Homo sapiens) (UniProt P55055); assay: ATG_LXRb_TRANS: Attagene TRANS-FACTORIAL HepG2 Assay for human Liver X Receptor beta (LXRb) (AID 2282981); details: HepG2 Attagene TRANS GAL4-LXRb reporter, mRNA
How it was run: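 Gain-of-signal mRNA reporter endpoint, DMSO as negative control. Transiently transfected HepG2 cells carrying the NR-Gal4 chimera and GAL4-UAS reporter units were treated 24 h; transcripts quantified by RT-PCR and capillary electrophoresis fluorescence.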

[16] = biological target: Nuclear receptor subfamily 4 group A member 2 (Homo sapiens) (UniProt P43354); assay: ATG_NURR1_TRANS: Attagene TRANS-FACTORIAL HepG2 Assay for human Nuclear Receptor Related Protein 1 (NURR1) (AID 2282985); details: HepG2 Attagene TRANS reporter, mRNA readout
How it was run: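 HepG2 / transient MRTU transfection / 24 h compound exposure / RT-PCR + CE fluorescence of reporter mRNA / gain-of-signal vs DMSO.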

[17] = ATG_M_19_TRANS: Attagene TRANS-FACTORIAL HepG2 Assay for M19 Transcription Factor (Internal Marker) (AID 2282974); details: HepG2 Attagene TRANS-FACTORIAL M19 internal marker reporter
How it was run: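 HepG2 transiently transfected with GAL4-UAS multiplex reporter constructs, exposed 24 h; reporter RNA quantified by RT-PCR, 6-FAM labeling, HpaI digestion and capillary electrophoresis; internal background marker fitted upward versus DMSO.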

[18] = biological target: Glucocorticoid receptor (Homo sapiens) (UniProt P04150); assay: ATG_GR_TRANS: Attagene TRANS-FACTORIAL HepG2 Assay for human Glucocorticoid Receptor (GR) (AID 2282978); details: HepG2 Attagene TRANS GR reporter, mRNA transcription;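 note: activators score as hits since higher reporter transcript over DMSO is fitted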
How it was run: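 HepG2 cells transiently transfected with GAL4-UAS reporter units and exogenous GR-Gal4 chimera, dosed 24 h. Reporter mRNA by RT-PCR, FAM labeling, HpaI digest and capillary electrophoresis; gain-of-signal fit versus DMSO.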

[19] = biological target: Oxysterols receptor LXR-alpha (Homo sapiens) (UniProt Q13133); assay: ATG_LXRa_TRANS: Attagene TRANS-FACTORIAL HepG2 Assay for human Liver X Receptor alpha (LXRa) (AID 2282980); details: HepG2 Attagene TRANS reporter, LXRa transactivation
How it was run: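 Transient HepG2 transfectants, 24 h dosing, RT-PCR/CE mRNA reporter quantitation; gain-of-signal vs DMSO.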

[20] = biological target: Bile acid receptor (Homo sapiens) (UniProt Q96RI1); assay: ATG_FXR_TRANS: Attagene TRANS-FACTORIAL HepG2 Assay for Farnesoid X Receptor (FXR) (AID 2282979); details: HepG2 Attagene TRANS FXR-GAL4 reporter transcription;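 note: hits raise reporter mRNA above DMSO so AC50 marks FXR activation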
How it was run: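 Chimeric FXR-GAL4 activity in transiently transfected human HepG2 liver cells is scored as induction of reporter mRNA after 24 h of dosing. Detection uses RT-PCR with fluorescent labelling and capillary electrophoresis, with DMSO serving as baseline.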

Sequence of Nuclear respiratory factor 1 (Homo sapiens) (Q16656 whole entry, looked up): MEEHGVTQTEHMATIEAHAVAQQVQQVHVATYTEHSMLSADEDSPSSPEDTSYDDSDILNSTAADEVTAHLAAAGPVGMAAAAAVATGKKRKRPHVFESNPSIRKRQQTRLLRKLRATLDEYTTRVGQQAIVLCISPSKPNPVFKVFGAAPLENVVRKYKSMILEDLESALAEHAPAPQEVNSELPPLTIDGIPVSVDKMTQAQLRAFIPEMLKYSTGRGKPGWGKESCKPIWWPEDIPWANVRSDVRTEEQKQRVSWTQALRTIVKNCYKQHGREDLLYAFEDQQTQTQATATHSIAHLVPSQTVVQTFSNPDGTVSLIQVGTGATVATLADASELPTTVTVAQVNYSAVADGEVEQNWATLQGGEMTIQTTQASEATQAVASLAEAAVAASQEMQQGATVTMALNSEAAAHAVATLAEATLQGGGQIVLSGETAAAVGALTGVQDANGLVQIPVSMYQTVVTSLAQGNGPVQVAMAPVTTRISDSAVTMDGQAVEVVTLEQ
Sequence of Transcriptional activator Myb (Homo sapiens) (P10242 whole entry, looked up): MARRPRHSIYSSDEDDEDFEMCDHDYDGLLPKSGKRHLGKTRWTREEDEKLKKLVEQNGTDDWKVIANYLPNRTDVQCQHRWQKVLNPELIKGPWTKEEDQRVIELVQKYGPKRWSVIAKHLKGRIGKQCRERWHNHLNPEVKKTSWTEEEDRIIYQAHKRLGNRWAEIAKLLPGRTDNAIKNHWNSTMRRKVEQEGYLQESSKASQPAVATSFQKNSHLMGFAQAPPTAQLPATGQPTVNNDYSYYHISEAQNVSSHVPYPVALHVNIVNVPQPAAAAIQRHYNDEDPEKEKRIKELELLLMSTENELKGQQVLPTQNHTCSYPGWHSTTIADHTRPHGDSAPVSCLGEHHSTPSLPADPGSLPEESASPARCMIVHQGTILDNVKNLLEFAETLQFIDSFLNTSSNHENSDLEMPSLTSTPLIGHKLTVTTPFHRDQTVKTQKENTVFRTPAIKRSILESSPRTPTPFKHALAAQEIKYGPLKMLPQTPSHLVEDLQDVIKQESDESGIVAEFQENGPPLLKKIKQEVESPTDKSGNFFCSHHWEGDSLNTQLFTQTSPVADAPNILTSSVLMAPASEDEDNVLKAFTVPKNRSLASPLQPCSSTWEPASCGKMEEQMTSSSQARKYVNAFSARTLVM
Sequence of Estrogen-related receptor gamma (Homo sapiens) (P62508 whole entry, looked up, the tested form may be a part): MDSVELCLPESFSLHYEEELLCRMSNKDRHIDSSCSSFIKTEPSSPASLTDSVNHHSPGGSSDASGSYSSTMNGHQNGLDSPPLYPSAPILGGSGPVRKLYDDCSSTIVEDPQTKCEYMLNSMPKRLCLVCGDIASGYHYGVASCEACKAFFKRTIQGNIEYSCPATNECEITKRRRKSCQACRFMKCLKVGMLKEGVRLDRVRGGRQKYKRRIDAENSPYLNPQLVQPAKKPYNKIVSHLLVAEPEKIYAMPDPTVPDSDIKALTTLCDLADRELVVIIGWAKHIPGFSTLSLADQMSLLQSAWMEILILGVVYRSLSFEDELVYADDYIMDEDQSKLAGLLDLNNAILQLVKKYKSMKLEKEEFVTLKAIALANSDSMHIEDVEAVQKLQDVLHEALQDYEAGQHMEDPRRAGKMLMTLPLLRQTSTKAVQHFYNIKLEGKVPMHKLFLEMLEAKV
Sequence of Estrogen receptor (Homo sapiens) (P03372 whole entry, looked up, the tested form may be a part): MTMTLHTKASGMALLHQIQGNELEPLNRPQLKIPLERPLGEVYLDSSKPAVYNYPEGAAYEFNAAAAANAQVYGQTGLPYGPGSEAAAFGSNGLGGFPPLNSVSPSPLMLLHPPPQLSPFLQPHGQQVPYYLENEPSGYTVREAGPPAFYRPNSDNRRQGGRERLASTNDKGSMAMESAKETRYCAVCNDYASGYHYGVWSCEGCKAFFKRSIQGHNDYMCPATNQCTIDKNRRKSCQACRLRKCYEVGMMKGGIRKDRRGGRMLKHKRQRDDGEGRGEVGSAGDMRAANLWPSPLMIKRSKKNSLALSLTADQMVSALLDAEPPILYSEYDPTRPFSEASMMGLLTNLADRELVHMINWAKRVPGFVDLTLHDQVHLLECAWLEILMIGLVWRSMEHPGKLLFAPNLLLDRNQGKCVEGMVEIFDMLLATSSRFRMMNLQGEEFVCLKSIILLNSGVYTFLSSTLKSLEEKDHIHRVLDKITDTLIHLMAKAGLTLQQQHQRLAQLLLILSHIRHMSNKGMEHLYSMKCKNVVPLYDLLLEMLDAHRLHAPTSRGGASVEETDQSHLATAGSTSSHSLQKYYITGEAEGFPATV
Sequence of X-box-binding protein 1 (Homo sapiens) (P17861 whole entry, looked up): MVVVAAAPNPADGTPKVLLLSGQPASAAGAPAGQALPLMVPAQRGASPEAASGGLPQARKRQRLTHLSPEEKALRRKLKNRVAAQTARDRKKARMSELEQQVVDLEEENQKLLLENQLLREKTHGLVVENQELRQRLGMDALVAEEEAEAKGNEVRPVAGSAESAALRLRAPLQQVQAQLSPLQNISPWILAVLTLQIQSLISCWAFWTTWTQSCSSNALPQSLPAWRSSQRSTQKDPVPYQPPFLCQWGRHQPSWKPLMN
Sequence of Oxysterols receptor LXR-beta (Homo sapiens) (P55055 whole entry, looked up, the tested form may be a part): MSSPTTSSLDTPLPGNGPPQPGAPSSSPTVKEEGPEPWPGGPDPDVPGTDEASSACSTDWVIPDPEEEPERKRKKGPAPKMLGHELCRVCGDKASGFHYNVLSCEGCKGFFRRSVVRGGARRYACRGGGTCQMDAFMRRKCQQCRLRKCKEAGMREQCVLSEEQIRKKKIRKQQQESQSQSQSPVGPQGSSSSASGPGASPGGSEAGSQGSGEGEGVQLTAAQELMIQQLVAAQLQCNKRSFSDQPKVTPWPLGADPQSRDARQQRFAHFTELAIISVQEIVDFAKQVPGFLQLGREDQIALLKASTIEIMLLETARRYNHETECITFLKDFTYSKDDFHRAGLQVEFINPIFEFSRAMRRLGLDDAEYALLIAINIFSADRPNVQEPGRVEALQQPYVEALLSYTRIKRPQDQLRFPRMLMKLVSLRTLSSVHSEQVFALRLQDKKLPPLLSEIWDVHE
Sequence of Oxysterols receptor LXR-alpha (Homo sapiens) (Q13133 whole entry, looked up): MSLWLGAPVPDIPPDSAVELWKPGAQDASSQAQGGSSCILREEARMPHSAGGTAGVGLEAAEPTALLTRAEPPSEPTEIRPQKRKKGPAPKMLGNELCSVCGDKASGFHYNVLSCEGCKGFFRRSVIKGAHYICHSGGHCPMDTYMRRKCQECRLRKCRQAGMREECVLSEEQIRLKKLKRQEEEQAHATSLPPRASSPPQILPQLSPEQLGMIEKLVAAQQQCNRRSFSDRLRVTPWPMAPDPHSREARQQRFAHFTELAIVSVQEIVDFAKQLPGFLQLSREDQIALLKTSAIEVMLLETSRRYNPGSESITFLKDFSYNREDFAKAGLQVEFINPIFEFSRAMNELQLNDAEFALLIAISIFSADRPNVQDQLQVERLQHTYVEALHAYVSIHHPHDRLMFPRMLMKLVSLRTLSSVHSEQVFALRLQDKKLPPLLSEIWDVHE
Sequence of Nuclear receptor subfamily 1 group I member 3 (Homo sapiens) (Q14994 whole entry, looked up, the tested form may be a part): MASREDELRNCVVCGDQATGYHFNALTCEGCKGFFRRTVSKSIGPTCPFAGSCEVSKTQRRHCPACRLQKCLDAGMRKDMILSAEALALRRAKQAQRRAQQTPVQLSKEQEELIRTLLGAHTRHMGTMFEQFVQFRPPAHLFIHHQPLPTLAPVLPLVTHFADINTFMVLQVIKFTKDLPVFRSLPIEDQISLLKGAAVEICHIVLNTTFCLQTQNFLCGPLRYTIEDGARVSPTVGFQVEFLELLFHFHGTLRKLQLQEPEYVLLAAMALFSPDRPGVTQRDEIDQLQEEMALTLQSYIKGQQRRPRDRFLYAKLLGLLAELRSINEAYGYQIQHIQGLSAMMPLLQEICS
Sequence of Nuclear receptor subfamily 4 group A member 2 (Homo sapiens) (P43354 whole entry, looked up): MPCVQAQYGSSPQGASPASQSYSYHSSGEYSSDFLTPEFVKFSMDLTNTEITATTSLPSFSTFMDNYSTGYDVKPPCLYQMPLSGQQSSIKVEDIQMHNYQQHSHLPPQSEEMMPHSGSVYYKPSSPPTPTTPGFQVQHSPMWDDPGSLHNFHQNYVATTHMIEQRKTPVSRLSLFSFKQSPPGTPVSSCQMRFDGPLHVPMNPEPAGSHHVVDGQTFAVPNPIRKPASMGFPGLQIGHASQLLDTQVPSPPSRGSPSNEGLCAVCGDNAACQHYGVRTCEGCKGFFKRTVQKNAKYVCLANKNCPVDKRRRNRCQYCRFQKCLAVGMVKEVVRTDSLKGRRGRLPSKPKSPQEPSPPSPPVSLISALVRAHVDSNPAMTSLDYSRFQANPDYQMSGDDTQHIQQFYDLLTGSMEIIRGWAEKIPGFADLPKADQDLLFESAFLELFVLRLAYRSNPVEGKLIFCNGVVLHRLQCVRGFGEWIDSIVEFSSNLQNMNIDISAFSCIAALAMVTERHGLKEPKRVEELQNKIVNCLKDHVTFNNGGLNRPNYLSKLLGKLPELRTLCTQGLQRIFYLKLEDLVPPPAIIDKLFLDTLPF
Sequence of Hepatocyte nuclear factor 4-alpha (Homo sapiens) (P41235 whole entry, looked up, the tested form may be a part): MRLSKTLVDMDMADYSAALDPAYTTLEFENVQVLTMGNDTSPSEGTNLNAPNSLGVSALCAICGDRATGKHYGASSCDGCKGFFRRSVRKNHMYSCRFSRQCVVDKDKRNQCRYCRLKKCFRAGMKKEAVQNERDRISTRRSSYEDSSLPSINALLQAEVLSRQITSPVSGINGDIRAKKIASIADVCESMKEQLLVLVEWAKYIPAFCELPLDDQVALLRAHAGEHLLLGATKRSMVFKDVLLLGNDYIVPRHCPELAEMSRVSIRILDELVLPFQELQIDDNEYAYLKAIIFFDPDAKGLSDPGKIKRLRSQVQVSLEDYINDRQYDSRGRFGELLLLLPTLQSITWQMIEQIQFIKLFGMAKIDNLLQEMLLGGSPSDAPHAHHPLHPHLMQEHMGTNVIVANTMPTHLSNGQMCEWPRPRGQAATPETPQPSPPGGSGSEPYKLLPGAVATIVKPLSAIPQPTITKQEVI

C=CC(=O)OCCC(=O)O
outcome [1]: inactive
outcome [2]: inactive
outcome [3]: inactive
outcome [4]: inactive
outcome [5]: inactive
outcome [6]: inactive
outcome [7]: inactive
outcome [8]: inactive
outcome [9]: inactive
outcome [10]: inactive
outcome [11]: inactive
outcome [12]: inactive
outcome [13]: inactive

CC(C)c1ccc(C=O)cc1
outcome [1]: inactive
outcome [2]: inactive
outcome [3]: inactive
outcome [4]: inactive
outcome [14]: inactive
outcome [6]: inactive
outcome [15]: inactive
outcome [9]: inactive
outcome [10]: inactive
outcome [11]: inactive
outcome [12]: inactive
outcome [13]: inactive

CCOc1ccc(N)c([N+](=O)[O-])c1
outcome [1]: inactive
outcome [2]: inactive
outcome [3]: inactive
outcome [4]: inactive
outcome [6]: inactive
outcome [15]: inactive
outcome [9]: inactive
outcome [10]: inactive
outcome [16]: inactive
outcome [12]: inactive
outcome [13]: inactive

C=C(C)c1cccc(C(C)(C)N=C=O)c1
outcome [1]: inactive
outcome [2]: inactive
AC50 [3]: 0.377 µM (active)
outcome [4]: inactive
outcome [6]: inactive
outcome [17]: inactive
outcome [18]: inactive
outcome [19]: inactive
outcome [15]: inactive
outcome [9]: inactive
outcome [10]: inactive
outcome [11]: inactive
outcome [12]: inactive
outcome [13]: inactive

O=c1n(CCO)c(=O)n(CCO)c(=O)n1CCO
outcome [1]: inactive
outcome [2]: inactive
outcome [3]: inactive
outcome [4]: inactive
outcome [6]: inactive
outcome [17]: inactive
outcome [7]: inactive
outcome [20]: inactive
outcome [9]: inactive
outcome [11]: inactive
outcome [12]: inactive
outcome [13]: inactive

O=C(OCC1CCC2OC2C1)C1CCC2OC2C1 (stereo unspecified)
outcome [1]: inactive
outcome [2]: inactive
outcome [3]: inactive
outcome [4]: inactive
outcome [6]: inactive
outcome [10]: inactive
outcome [16]: inactive
outcome [12]: inactive
outcome [13]: inactive

Cc1cccc(C(=O)O)c1
outcome [1]: inactive
outcome [2]: inactive
outcome [3]: inactive
outcome [14]: inactive
outcome [5]: inactive
outcome [6]: inactive
outcome [7]: inactive
outcome [15]: inactive
outcome [10]: inactive
outcome [11]: inactive
outcome [12]: inactive
outcome [13]: inactive

CCOC(=O)CC(C(C)=O)C(C)=O
outcome [1]: inactive
outcome [2]: inactive
outcome [3]: inactive
outcome [14]: inactive
outcome [6]: inactive
outcome [17]: inactive
outcome [18]: inactive
outcome [19]: inactive
outcome [9]: inactive

CCOC(=O)Cc1cccc2ccccc12
outcome [1]: inactive
outcome [2]: inactive
outcome [3]: inactive
outcome [14]: inactive
outcome [6]: inactive
outcome [17]: inactive
outcome [8]: inactive
outcome [19]: inactive
outcome [15]: inactive
outcome [11]: inactive
outcome [12]: inactive
outcome [13]: inactive

O=[N+]([O-])C1(Br)COCOC1
outcome [1]: inactive
outcome [2]: inactive
outcome [3]: inactive
outcome [14]: inactive
outcome [5]: inactive
AC50 [6]: 53.1 µM (active)
outcome [17]: inactive
outcome [7]: inactive
outcome [18]: inactive
outcome [20]: inactive
outcome [15]: inactive
outcome [10]: inactive
outcome [11]: inactive
outcome [16]: inactive
outcome [12]: inactive
outcome [13]: inactive

O=S1(=O)OC(c2ccc(O)cc2)(c2ccc(O)cc2)c2ccccc21
outcome [1]: inactive
outcome [2]: inactive
outcome [3]: inactive
AC50 [14]: 23.2 µM (active)
outcome [6]: inactive
outcome [17]: inactive
outcome [8]: inactive
outcome [9]: inactive
outcome [10]: inactive
outcome [16]: inactive
outcome [12]: inactive
